The full ranking holds about 33,000 sequences; the median of “E-score (-0.5 to 0.5)” is about -0.032, and the highest 2% start at about 0.36. Many of the other results were omitted from the sample, so the highest values are more common in it than they were.
molecular target: T1, Sko1 (UniProt Q02100); assay: PBM E-score (8-mer binding enrichment) (E-score (-0.5 to 0.5)); higher = stronger / more preferred TF binding; settings: protein concentration: 200 nM; construct: GST-full length
T1 sequence: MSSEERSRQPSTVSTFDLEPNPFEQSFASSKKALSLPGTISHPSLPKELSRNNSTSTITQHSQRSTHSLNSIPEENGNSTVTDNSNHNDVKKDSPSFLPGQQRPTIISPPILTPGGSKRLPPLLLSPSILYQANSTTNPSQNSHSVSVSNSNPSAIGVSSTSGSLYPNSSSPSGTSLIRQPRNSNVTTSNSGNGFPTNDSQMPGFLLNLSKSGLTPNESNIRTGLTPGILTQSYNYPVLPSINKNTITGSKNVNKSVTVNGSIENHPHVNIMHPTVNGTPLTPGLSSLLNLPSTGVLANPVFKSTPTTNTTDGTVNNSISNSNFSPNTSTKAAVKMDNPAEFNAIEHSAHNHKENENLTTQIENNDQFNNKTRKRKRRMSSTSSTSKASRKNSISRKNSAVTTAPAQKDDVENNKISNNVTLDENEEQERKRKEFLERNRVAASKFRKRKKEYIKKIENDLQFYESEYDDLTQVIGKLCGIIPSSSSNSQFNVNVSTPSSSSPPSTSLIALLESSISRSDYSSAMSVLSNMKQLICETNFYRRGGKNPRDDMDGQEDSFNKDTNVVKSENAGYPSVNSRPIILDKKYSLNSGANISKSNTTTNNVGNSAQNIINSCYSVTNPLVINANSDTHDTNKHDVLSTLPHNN
Protocol: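 Universal 'all 10-mer' protein binding microarrays (Agilent AMADID 015681) probed with GST-tagged S. cerevisiae TFs (full-length or DBD) made by in vitro transcription/translation (PURExpress), about 100-200 nM. Bound TF was detected with fluorescent anti-GST. Each ungapped 8-mer (which stands for itself and its reverse complement) is scored by the PBM enrichment score (E-score), a modified Wilcoxon-Mann-Whitney statistic from -0.5 to +0.5, computed with the Universal PBM Analysis Suite. Scale: above 0.35 generally sequence-specific binding.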

| Sequence | PBM E-score |
| --- | --- |
| ATAGCGAG | -0.0959 |
| ACCTGCGC | -0.192 |
| TACGGTGA | 0.0938 |
| CGTAACTA | 0.381 |
| AATACGAA | 0.324 |
| ACGTTTAG | 0.355 |
| GAAACGTA | 0.398 |
| GGCCCTAA | -0.259 |
| ATTGGCAA | 0.134 |
| ACGGAAAT | 0.226 |
| CGCCCCAC | -0.0143 |
| GTATGCAA | 0.177 |
| ACGACGAG | 0.00694 |
| AAGTATCG | -0.0131 |
| ATATCAAC | 0.141 |
| AATGACAC | 0.258 |
| AAACAATC | 0.0366 |
| ACGTATAA | 0.457 |
| ACGCACGA | 0.295 |
| CGTGGGAA | 0.00507 |
| CCCGTAAA | -0.102 |
| ATAATAGG | 0.114 |
| CAACATTC | -0.167 |
| GTGAGCCA | -0.0673 |
| ACCCTGAA | -0.0751 |

| Sequence | PBM E-score |
| --- | --- |
| AGAGCAGG | -0.126 |
| CCCCACGA | -0.128 |
| CGTATGTA | 0.367 |
| AGGTGAGG | -0.192 |
| ACTGACGC | 0.334 |
| ATGATCTG | 0.151 |
| ATTCACTG | 0.0188 |
| CATCGCCG | -0.137 |
| AGCTTGCA | 0.0429 |
| GTCATTAA | 0.393 |
| ACCTGGCT | -0.232 |
| GACGTGAA | 0.358 |
| CCGTGCGC | -0.067 |
| CCGTAAAC | 0.104 |
| GGGCAATA | -0.14 |
| AGCGTCAA | 0.166 |
| AAGGCTGT | -0.282 |
| ACGTCAGA | 0.479 |
| GGATTCTA | -0.0972 |
| GCCACGGA | -0.215 |
| ACGTGATA | 0.409 |
| GTCGGAAC | -0.0708 |
| CCTACTTA | -0.00728 |
| ATATGTCA | 0.339 |
| ACTCGTCA | 0.404 |

| Sequence | PBM E-score |
| --- | --- |
| CCACGTTC | 0.0509 |
| GAGATCAC | 0.00833 |
| GTTACGCA | 0.417 |
| ATGATTCC | 0.169 |
| ACGCCCAG | -0.0834 |
| CGTATATC | 0.319 |
| ACCGTCAT | 0.378 |
| ACTTCGGC | -0.00736 |
| GCCTGATA | -0.0647 |
| TCGCGTAA | 0.393 |
| CCCTCATC | -0.29 |
| ATCGGCCC | -0.133 |
| AGCTAACA | -0.0839 |
| CATCATCA | 0.361 |
| GACATCAA | 0.275 |
| CGCGTACG | 0.401 |
| ACGCCGTC | 0.192 |
| CGATGTAA | 0.175 |
| ATGACGCC | 0.449 |
| AAGACGGC | -0.219 |
| CACGTTCA | 0.171 |
| ATAATACA | 0.208 |
| AGTCATTC | 0.135 |
| ACGTACGG | 0.38 |
| AAAGGTAT | 0.0611 |

| Sequence | PBM E-score |
| --- | --- |
| ATCATACC | 0.171 |
| GCGTACGC | 0.269 |
| CTTGGGTC | -0.348 |
| AAGACCCC | -0.274 |
| AATTACCC | 0.0055 |
| ATGTCATC | 0.389 |
| ACGTGATG | 0.442 |
| CATCATCG | 0.347 |
| ACGTTTCG | 0.347 |
| AAGATGAC | 0.337 |
| ATACGAAC | 0.256 |
| TACGCAAA | 0.415 |
| ATGAATTC | 0.0634 |
| AATCGACG | 0.295 |
| CAAGATTA | 0.11 |
| AGCTTCCT | 0.0027 |
| AATTTAGC | 0.187 |
| CGATCGCG | 0.0985 |
| ACATCATA | 0.425 |
| CAACAGTA | -0.0581 |
| CTCTTTCA | -0.0826 |
| TCGTGAAA | 0.0383 |
| GTTACGTA | 0.483 |
| AGCCCTAT | -0.331 |
| CCTATAGG | -0.205 |

| Sequence | PBM E-score |
| --- | --- |
| ATTGCCAC | -0.11 |
| TACTGAAA | 0.219 |
| ATAATTTA | 0.222 |
| GACATCAC | 0.382 |
| ACACGTGC | 0.346 |
| AGTCAACA | 0.0814 |
| CGTCTGCC | -0.00999 |
| GTCATTGA | 0.416 |
| CTAGAAGA | 0.0318 |
| ACATCATG | 0.393 |
| GCTGGAAC | -0.188 |
| AAAGAACG | 0.143 |
| GACGTCCA | 0.331 |
| AATAACGG | 0.138 |
| CGACGTTC | -0.0745 |
| GTGACAAA | 0.167 |
| AGTCAGAA | -0.0299 |
| CCTGTGTA | -0.0155 |
| CACTATCG | -0.0728 |
| GGACGTAA | 0.426 |
| CGACGTGA | 0.344 |
| ATGTTTTG | 0.109 |
| CTAGCTAC | -0.105 |
| GATGACCA | 0.0721 |
| AGAATGAG | 0.0649 |

| Sequence | PBM E-score |
| --- | --- |
| CACGCAAA | 0.26 |
| GACTTTGC | -0.117 |
| CCGACGTC | 0.309 |
| ACGTCAGC | 0.48 |
| CTTAAGCA | -0.0027 |
| CTAACGGA | 0.007 |
| CACGCACA | 0.222 |
| CCTACAAA | -0.0324 |
| CTCGTCAA | 0.0618 |
| AAATGATA | 0.266 |
| TAGTATCA | 0.187 |
| AAAGACGA | 0.172 |
| ATAACGTA | 0.461 |
| ATACGGAA | 0.141 |
| ATGCGCCA | -0.00554 |
| ACCTGTAT | -0.105 |
| CGGGATAA | 0.0877 |
| ACGTGTCA | 0.378 |
| CGCTGACG | 0.389 |
| ACACGCAA | 0.376 |
| ACGATAGT | 0.295 |
| AGGGGAGC | -0.294 |
| CTCATTGA | -0.0333 |
| CGGGGCGC | -0.313 |
| CAGAACTC | -0.0896 |

| Sequence | PBM E-score |
| --- | --- |
| ACCGTATG | 0.105 |
| AGGCCCCG | -0.372 |
| ACGCCATG | 0.368 |
| ACGACGTC | 0.367 |
| CCATTACG | 0.438 |
| AACGCAAG | 0.0717 |
| AATGACCA | 0.0136 |
| ACGTATCA | 0.438 |
| ATAACGCG | 0.184 |
| ATTACATA | 0.386 |
| GGCGTCAA | 0.235 |
| AACGTACC | 0.223 |
| ACGAGCAG | -0.0309 |
| AACGTCAG | 0.429 |
| ATTACCTG | 0.067 |
| GAGCTAGA | -0.11 |
| ATCACTCA | 0.0754 |
| GCCGTCAA | -0.081 |
| CGTGGTTC | 0.0129 |
| CTTCGTGA | 0.186 |
| AGCGTAGA | -0.0243 |
| ATACGTAG | 0.471 |
| ATGTATTG | 0.196 |
